Hits are enriched below; roughly 2.5% of the tested compounds scored in any of these assays.
Cruzain Triton – cruzain (T. cruzi) inhibition with detergent; P25779; purified cruzain, Z-FR-AMC fluorescence, 0.01% Triton; Potency, µM, actives largely listed as inhibitors; hit rate 0.43% among 200,000; also: nearly all actives have a fitted effect of over 40% in size
Target sequence (P25779 123-467 limits assumed): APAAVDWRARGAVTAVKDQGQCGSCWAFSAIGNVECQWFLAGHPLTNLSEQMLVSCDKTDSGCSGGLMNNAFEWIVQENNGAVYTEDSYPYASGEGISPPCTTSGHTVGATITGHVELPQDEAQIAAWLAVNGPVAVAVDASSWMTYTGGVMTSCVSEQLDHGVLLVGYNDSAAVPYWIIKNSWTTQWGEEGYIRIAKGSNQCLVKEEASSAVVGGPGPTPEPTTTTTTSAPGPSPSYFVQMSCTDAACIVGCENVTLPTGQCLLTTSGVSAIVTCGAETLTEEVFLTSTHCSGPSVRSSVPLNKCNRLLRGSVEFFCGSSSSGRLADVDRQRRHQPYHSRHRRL
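15 min RT preincubation of 1.5 nM cruzain with compound, then 2 uM Z-FR-AMC added; kinetic AMC fluorescence, 60 s delta. Triton X-100 0.01%, pH 5.5.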
Cruzain inh noDet – inhibitors of Trypanosoma cruzi cruzain without detergent. hit rate 2.3% among 200,000. P25779. Potency, µM, usual class: inhibitors. purified cruzain, Z-FR-AMC fluorescence, no detergent; also: nearly all actives have a fitted effect of over 40% in size
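Detergent-free condition (0.00005% Triton X-100) in acetate buffer pH 5.5 with DTT. 1.5 nM enzyme and compound were pre-mixed 15 min, then 2 uM Z-FR-AMC substrate added; reaction progress from fluorescence change between first and third reads (60 s).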
Numbers stand for hits; i = inactive; ? = inconclusive. Calls follow the shape of the dose curve; as a rule, active = well fitted curve in the direction sought with a large enough effect; inconclusive = small, poorly fitted or top-dose-only effect, or another doubt; inactive = no such curve, though single readings can be large; an effect the other way counts as inactive or inconclusive.

SMILES	Cruzain Triton	Cruzain inh noDet
CCC(C)c1ccc(OCC(=O)O)cc1 (centres undefined)	i	i
COc1ccc(NC(=O)CSc2ccc3c4c(cccc24)C(=O)c2ccccc2-3)cc1	i	13µM
Cc1ccc(C2=NNC(c3ccc(Cl)cc3)=Nc3ccccc32)o1	i	12.6µM
Cc1cc(C)c2nc(NC(=O)c3cccc(S(=O)(=O)N4CCc5ccccc54)c3)sc2c1	i	4µM
Cc1ccc(NS(=O)(=O)c2cccc(C(=O)N/N=C/c3ccc4c(c3)OCCO4)c2)c(C)c1	i	6.3µM
O=[N+]([O-])c1cccc(-c2nc(-c3cccs3)c(-c3cccs3)[nH]2)c1	i	?
CCOc1ccc(NC(=O)c2ccc3nc(C(C)C)oc3c2)cc1	i	i
C=C(Cl)CSC(=S)N(CC)CC	i	i
CNC1CC(N)[C@H](O)[C@@H](O[C@@H]2OC(CO)C3OC4(OC(C(N)CO)C(O)C(O)C4O)O[C@@H]3[C@H]2O)C1O (some centres undefined)	i	i
O=C(CC(c1cccs1)S(=O)(=O)c1ccccc1)c1ccc(F)cc1 (centres undefined)	i	i
Cc1cc(F)ccc1S(=O)(=O)NCC(c1ccco1)S(=O)(=O)c1cccs1 (centres undefined)	i	i

High-throughput results from PubChem.
